This is part of a sample that, as a whole, favours compounds with a hit. Of some 83,000 tested, about 20% had one in any assay.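 Step 1: grow cells in 96-well plates. Step 2: add test compound at a single concentration. Step 3: incubate 48 h. Step 4: record percent growth.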 A number with no mark means an inactive call. Activity calls are given as the source filed them. How the source made its calls: active means growth percent below 10; inactive means the rest.

This experiment relates to MDA-MB-435 melanoma. As to the kind of experiment: NCI-60 one-dose screen, 48 h (100 = growth as untreated, 0 = no growth, -100 = all killed). The following applies: 10 µM.
Turning to `c1ccc(Sc2ccccc2)cc1`, the growth was 99.6%.

Consider `CCCCC(O)c1ccccc1` (centres undefined), for which the growth was 108%. The same measure for `C[N+](C)=c1ccc2nc3c(cc(Nc4ccccc4)c4ccccc43)oc-2c1`: 53.5%; for `CCc1nc(N)nc(N)c1-c1ccc(Cl)cc1`: 35%; for `FC(F)(F)c1ccc2c(c1)N(CCCN1CCN(C3CC3)CC1)c1ccccc1S2`: 57.7%. As for `N#CC(=Nc1cccc(F)c1)C1=C(O)c2ccccc2C1=O`, the growth was 99.4%.

Take `COC(=O)c1ccccc1N(C)C`: the growth is 108%. Under `COc1ccc(C(=O)C(Br)C(Br)C(=O)O)cc1` (centres undefined) stands 108%; under `COC1=CC(=O)c2nc(Cl)ccc2C1=O`, -42.1% (active).

Turning to `O=C(NCc1ccco1)Nc1c(Cl)cc(Cl)cc1Cl`, the growth was 96.5%. Take `O=[N+]([O-])c1cccc(N=Nc2ccc(O)cc2O)c1`: the growth is 87.3%. The same measure for `CC[N+](C)(CC)CCO`: 100%; for `COc1cc(/C=C/C(=O)c2ccccc2)cc(OC)c1OC`: 13.7%; for `N#Cc1c(N)sc(=S)c2c1CCCC2`: 109%. The same measure for `CNc1nc(NC)c2cn[nH]c2n1`: 111%; for `NCCC(=O)c1ccc(Cl)cc1`: 110%; for `C[C@]12CC[C@@H]3c4ccc(OCC(=O)O)cc4CC[C@H]3[C@@H]1CCC2=O`: 116%. The same measure for `COc1ccc(NC(=O)CCl)cc1`: 87%; for `O=[N+]([O-])c1ccc(CO)cc1`: 90.3%; for `NNc1ccccc1C(=O)O`: 116%. For the compound `c1ccc(Cc2ccccc2)cc1`, the growth is 112%.

As for `S=c1[nH]ccn1-c1ccccc1Cl`, the growth was 108%.

As to `COc1cc2cc(c1Cl)N(C)C(=O)C[C@H](OC(=O)[C@H](C)N(C)C(C)=O)[C@]1(C)O[C@H]1[C@H](C)[C@@H]1C[C@@](O)(NC(=O)O1)[C@H](OC)C=C/C=C(\C)C2`, the growth is -53.3% (active). The same measure for `NC(=S)N/N=C/c1ccc(N)cc1`: 105%.

`C/C(=N\NC(=O)c1ccccc1N)c1ccccc1O`: the growth was 57.8%. As for `O=C(O)c1ccccc1NCc1ccco1`, the growth is 119%. The same measure for `CC(=O)OC(OC(C)=O)C1CCCO1` (centres undefined): 108%. Turning to `CC1(C)Nc2cccc3c(N=Nc4ccc(N=Nc5ccccc5)c5ccccc45)ccc(c23)N1`, the growth is 109%.

Turning to `CCCC1(c2ccccc2)NC(=O)NC1=O` (centres undefined), the growth is 113%.

In the case of `CC(=O)Nc1c(C)cc(C)cc1C`, the growth is 102%. As to `Cc1cc(/C=C/c2ccc3cc(N(C)C)ccc3[n+]2C)c(C)n1-c1ccccc1`, the growth was -49.8% (active). Under `CCOc1ccccc1/C=N/Nc1nc2ccccc2o1` stands 113%; under `C=CCc1cc(C(C)=O)cc(OC)c1O`, 113%. Under `Cc1cc(C)c(CC(=O)O)c(C)c1` stands 104%; under `C=CC[N+](C)(C)C`, 102%; under `CC(=O)OCC1CCCO1` (centres undefined), 100%. Consider `CN(C)CCN(Cc1ccccc1)c1ccccc1`, for which the growth was 95%.

Consider `O=C(O)CSCSCC(=O)O`, for which the growth is 99.6%. In the case of `COc1cc2c(cc1O)CC[C@@H]1C2CC[C@@]2(C)C1CC[C@@H]2O` (some centres undefined), the growth is -46.9% (active).

Values taken from PubChem BioAssay (NCI).
